Data published in PubChem BioAssay (NCATS).
Values joined by “and” are separate entries in the source; they are usually repeats but may differ in a detail not shown here. Identical values can stand only once. Inconclusive results are not listed. Active and inactive are the calls of the source. Unless noted, the call rests on the fitted dose curve; in most records, active means well fitted curve in the direction sought with a large enough effect; inconclusive means small, poorly fitted or top-dose-only effect, or another doubt; inactive means no such curve, though single readings can be large; an effect the other way counts as inactive or inconclusive.

Assays:
[1] = Cell Viability - BJ (AID 421; calls by dose curve;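 further: potency means the concentration at half of the fitted maximal effect; cells exposed to compound for 40 hours at 37 °C before readout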); details: BJ fibroblast viability, qHTS
In short: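 Normal human BJ foreskin fibroblasts, 1500/well in complete medium, treated 40 hr at 37 °C. Cellular ATP by CellTiter-Glo luminescence; normalized to DMSO and 100 uM tamoxifen, AC50 from Hill fit.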

[2] = Cellular Toxicity (caspase-3) HepG2 (AID 654); details: HepG2 caspase-3 activation, luminescence, 0% = DMSO only, 100% = tamoxifen; series mostly up to 92.2 µM;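 further: cells exposed to compound for 16 hours before reading; 0% = DMSO alone and 100% = caspase signal from 100 µM tamoxifen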
In short: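 HepG2 cells (1500/well) in complete medium were treated with compounds for 16 hr at 37 °C. Caspase-3/7 activity was then read as luminescence from peptide-aminoluciferin cleavage. AC50 came from Hill fits, normalized to DMSO and 100 uM tamoxifen.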

[3] = Cellular Toxicity (caspase-3) BJ (AID 658); details: BJ fibroblasts, luminescence, normalized: DMSO 0%, staurosporine 100%; series mostly up to 91.7 µM
In short: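 Luminescent aminoluciferin-substrate cleavage reports caspase 3/7 activity in normal human BJ fibroblasts after 16 hr compound exposure at 37 °C. Normalized to DMSO (basal) and 10 uM staurosporine (100%); AC50 from Hill fit of concentration-response.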

[4] = Cellular Toxicity (caspase-3) MRC-5 (AID 659); details: MRC-5 cells, luminescence, normalized: DMSO 0%, 10 µM staurosporine 100%; series mostly up to 91.7 µM
In short: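 Luminescence from caspase-cleaved aminoluciferin substrate (Caspase-Glo 3/7, 1 hr RT) reports caspase 3/7 activity in MRC-5 lung fibroblasts after 16 hr compound exposure. Normalized to DMSO basal and 10 uM staurosporine as 100%; AC50 from Hill fits.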

[5] = Cellular Toxicity (caspase-3) Hek293 (AID 664); details: HEK293 caspase-3 activation, DMSO = 0%, 100 µM tamoxifen = 100%; at 92.2 µM (top of the series);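 further: cells exposed to compound for 16 h at 37 °C before readout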
In short: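 HEK293 cells were exposed to compounds in complete medium for 16 hr at 37 °C, then caspase-3/7 activity was read by Caspase-Glo 3/7 luminescence after 20 min at room temperature. Data normalized to DMSO and 100 uM tamoxifen; AC50 from Hill fits.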

[6] = Cellular Toxicity (caspase-3) N2a (AID 665); details: N2a cells, luminescence, normalized: DMSO 0%, 10 µM staurosporine 100%; series mostly up to 92.2 µM;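 further: compound exposure lasted 16 h at 37 °C before readout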
In short: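 Mouse N2a neuroblastoma cells (1500/well) were treated with compounds for 16 h at 37 °C, then caspase-3/7 activity was read by Caspase-Glo luminescence after 1 h at room temperature. Data were normalized to DMSO and 10 uM staurosporine; AC50 from Hill fits.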

[7] = Cellular Toxicity (caspase-3) NIH 3T3 (AID 666); details: NIH 3T3 caspase-3 activation, apoptosis/toxicity; series mostly up to 92.2 µM;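 further: caspase signal read after 16 h compound exposure; 0% = DMSO basal and 100% = 100 µM tamoxifen stimulation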
In short: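 Mouse NIH 3T3 fibroblasts (1000 cells/well) were treated with compound for 16 hr at 37°C in complete medium; caspase-3/7 activity was read by Caspase-Glo luminescence. Normalized to DMSO and 100 uM tamoxifen; AC50 from Hill fits.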

[8] = Cell Viability - LYMP2-001 (AID 921); details: LYMP2-001 lymphoblastoid cell viability; series mostly up to 92.2 µM;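 further: 0% = DMSO only and full inhibition = tetraoctylammonium bromide control wells; nearly all actives have a fitted effect of over 70% in size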
In short: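 Human lymphoblastoid LYMP2-001 cells, 2500 per well, in complete medium, treated 24 h at 37 C. Viability from cellular ATP by CellTiter-Glo luminescence; AC50 from Hill-equation fits of qHTS concentration-response.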

[9] = MultiTox-Fluor Cytotoxicity Assay - LYMP1-001 - Dead Cells (AID 946); details: LYMP1-001 lymphoblastoid cells, dead-cell protease fluorescence; series mostly up to 92.2 µM;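 further: 0% = DMSO and 100% = tetraoctylammonium bromide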
In short: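 LYMP1-001 lymphoblastoid cells (2500/well) treated 16 h at 37 C. Dead-cell protease cleavage of bis-AAF-R110 read at Ex/Em 485/520. Normalized to DMSO and 15 uM tetraoctylammonium bromide; AC50 from Hill fits.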

[10] = MultiTox-Fluor Cytotoxicity Assay - LYMP1-002 - Live Cells (AID 955); details: LYMP1-002 lymphoblastoid live-cell protease fluorescence viability; series mostly up to 46.1 µM; further: on the % scale 0 is the no-effect control and ±100 the full control effect
In short: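 Human lymphoblastoid LYMP1-002 cells, 2500/well in complete medium, rested 5 hr at 37 C, then exposed to compounds for 16 hr at 37 C. Live-cell protease cleavage of GF-AFC read by fluorescence (Ex/Em 405/510) after 60 min at room temperature; AC50 from Hill fits.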

[11] = MultiTox-Fluor Cytotoxicity Assay - LYMP1-003 - Dead Cells (AID 961); details: LYMP1-003 lymphoblastoid cells, dead-cell protease fluorescence; series mostly up to 92.2 µM;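 further: 0% = DMSO and 100% = tetraoctylammonium bromide; nearly all actives have a fitted effect of over 70% in size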
In short: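 LYMP1-003 human lymphoblastoid cells (2500/well) exposed to compound 16 h at 37 C in complete medium; dead-cell protease read with bis-AAF-R110 fluorescence (Ex/Em 485/520) after 60 min at room temperature. Normalized to DMSO and 15 uM tetraoctylammonium bromide; AC50 from Hill fit.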

[12] = MultiTox-Fluor Cytotoxicity Assay - LYMP1-003 - Live Cells (AID 962); details: LYMP1-003 lymphoblastoid cells, MultiTox-Fluor live-cell protease fluorescence; series mostly up to 92.2 µM;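 further: 0% = DMSO only and full loss = 92 µM tetraoctylammonium bromide; cytotoxic hits lower the live-cell protease signal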
In short: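 LYMP1-003 human lymphoblastoid cells (2500/well) in complete medium were preincubated 5 hr at 37 C, then exposed to compounds for 16 hr at 37 C. Live-cell protease cleavage of GF-AFC read by fluorescence (Ex/Em 405/510); AC50 from Hill fits.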

[13] = Cell Viability - LYMP2-021 (AID 974); details: LYMP2-021 lymphoblastoid cells viability; series mostly up to 92.2 µM;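 further: compound exposure lasts 24 hours at 37 °C; on the % scale 0 is the no-effect control and ±100 the full control effect; nearly all actives have a fitted effect of over 55% in size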
In short: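 Human lymphoblastoid cells (2500/well) were preincubated 5 hr at 37 C, then exposed to compounds for 24 hr at 37 C in complete medium. Intracellular ATP was read by CellTiter-Glo luminescence; AC50 came from Hill-equation fits of concentration-response data.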

[14] = Cell Viability - LYMP2-025 (AID 976); details: LYMP2-025 lymphoblastoid cell viability; series mostly up to 92.2 µM;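 further: plate controls were DMSO only for no effect and tetraoctylammonium bromide control for full effect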
In short: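 Human lymphoblastoid LYMP2-025 cells (2500/well) were pre-incubated 5 hr at 37 C, then treated with compounds for 24 hr at 37 C in complete medium. Viability was read as intracellular ATP by CellTiter-Glo luminescence; AC50 from Hill fits.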

[15] = Cell Viability - LYMP2-006 (AID 978); details: LYMP2-006 lymphoblastoid cell viability, qHTS; series mostly up to 92.2 µM; further: on the % scale 0 is the no-effect control and ±100 the full control effect; nearly all actives have a fitted effect of over 60% in size
In short: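 Human lymphoblastoid cells (LYMP2-006), 2500/well in complete medium, were treated with compound for 24 hr at 37 C. Cellular ATP was read by CellTiter-Glo luminescence after 30 min, and AC50 values came from Hill-equation fits of concentration-response data.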

[16] = Cell Viability - LYMP1-002 - Assay at 24 hr (AID 993); details: LYMP1-002 lymphoblastoid cells viability; series mostly up to 92.2 µM; further: on the % scale 0 is the no-effect control and ±100 the full control effect
In short: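 Human lymphoblastoid LYMP1-002 cells, 2500/well in complete medium, were treated with compounds for 24 h at 37 C; intracellular ATP was read by CellTiter-Glo luminescence. AC50 values came from Hill-equation fits of qHTS concentration-response data.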

[17] = Cell Viability - LYMP1-002 - Assay at 40 hr (AID 994); details: LYMP1-002 lymphoblastoid cell viability; series mostly up to 92.2 µM;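 further: 0% = DMSO only and full inhibition = 92 µM tetraoctylammonium bromide; nearly all actives have a fitted effect of over 60% in size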
In short: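 Human lymphoblastoid cells, 2500/well in complete medium, were preincubated 5 hr at 37 C, then exposed to compounds for 40 hr at 37 C. Intracellular ATP was read by CellTiter-Glo luminescence after 30 min at room temperature; AC50 from Hill-equation fits.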

[18] = qHTS Assay for Identification of Small Molecule Inducers of Hypoxia Response (AID 2120; active means well fitted curve in the direction sought with a large enough effect in the signal ratio, with a control signal flat, not every such curve was filed as active; the % refers to the signal ratio; further: 0% is about no effect); details: hypoxia response reporter cells, beta-lactamase ratio readout; series mostly up to 104 µM
In short: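 HRE-beta-lactamase reporter in CellSensor HRE-bla ME-180 cells, 2500 cells/well in Opti-MEM with 0.5% dialyzed FBS; compounds tested as titration series, 17 h at 37 degrees C. CCF4 substrate 2.5 h at room temperature; AC50 from 460/530 nm ratio.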

[19] = target: Peroxisome proliferator-activated receptor alpha (Homo sapiens) (UniProt Q07869); assay: qHTS assay for small molecule agonists of the peroxisome proliferator-activated receptor alpha (PPARalpha) signaling pathway (AID 651778); details: PathHunter PPARalpha complementation, chemiluminescence, 6 h; stronger effect = higher value; further: % of control where 0% means no effect
In short: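 Cells plated at 2,000/well and held overnight at 37 C, 5% CO2, then compound added by pin tool for 6 hr; after PathHunter detection reagent and 60 min at room temperature, chemiluminescence from enzyme complementation was read.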

[20] = qHTS assay for cell viability of the p53RE-bla HCT-116 cell line (AID 743292); details: p53RE-bla HCT-116 viability, ATP luminescence, 16 h; series mostly up to 95 µM; further: on the % scale 0 is the no-effect control and ±100 the full control effect; nearly all actives have a fitted effect of over 55% in size
In short: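 Quantitative high-throughput format: compounds in DMSO were pinned onto p53RE-bla HCT-116 cells (4,000/well) and incubated 16 h at 37 C. Total intracellular ATP, read by CellTiter-Glo luminescence, reflects viable cell number.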

Chain of Peroxisome proliferator-activated receptor alpha (Homo sapiens) (Q07869 whole entry, looked up): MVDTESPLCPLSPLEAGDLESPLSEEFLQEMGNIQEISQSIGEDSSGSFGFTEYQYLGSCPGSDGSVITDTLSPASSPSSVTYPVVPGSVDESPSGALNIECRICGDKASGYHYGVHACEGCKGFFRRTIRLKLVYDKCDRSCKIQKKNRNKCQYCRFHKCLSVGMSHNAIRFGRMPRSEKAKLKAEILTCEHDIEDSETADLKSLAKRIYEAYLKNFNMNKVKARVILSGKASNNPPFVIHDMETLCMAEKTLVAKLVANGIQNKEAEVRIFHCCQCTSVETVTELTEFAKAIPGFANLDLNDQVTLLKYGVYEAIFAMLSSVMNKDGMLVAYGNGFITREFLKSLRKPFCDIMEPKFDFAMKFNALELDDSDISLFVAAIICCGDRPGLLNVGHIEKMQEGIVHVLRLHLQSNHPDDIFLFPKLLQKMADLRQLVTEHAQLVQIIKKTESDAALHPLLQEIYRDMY

CC(C)(OOC(C)(C)c1ccccc1)c1ccccc1
inactive: Potency [1] > 92 µM | outcome [2] | outcome [3] | outcome [4] | caspase-3 activation [5] 4.99% | outcome [6] | Potency [7] | Potency [8] | outcome [9] | outcome [10] | Potency [11] | outcome [12] | Potency [13] | Potency [14] | Potency [15] | Potency [16] | Potency [17] | Potency [18] | max response [19] -0.439% and 3.52% | Potency [20]

C=CC=O
inactive: Potency [1] > 92 µM | outcome [2] | outcome [3] | outcome [4] | caspase-3 activation [5] 0.46% | outcome [6] | Potency [7] | Potency [8] | outcome [9] | outcome [10] | Potency [11] | outcome [12] | Potency [13] | Potency [14] | Potency [15] | Potency [16] | Potency [17] | Potency [18] | max response [19] -5.14% | Potency [20]

O=[N+]([O-])CCO
inactive: Potency [1] > 92 µM | outcome [2] | outcome [3] | outcome [4] | caspase-3 activation [5] 0.0344% | outcome [6] | Potency [7] | Potency [8] | outcome [9] | outcome [10] | Potency [11] | outcome [12] | Potency [13] | Potency [14] | Potency [15] | Potency [16] | Potency [17] | Potency [18] | max response [19] -2.47% | Potency [20]

OCCBr
inactive: Potency [1] > 92 µM | outcome [2] | outcome [3] | outcome [4] | caspase-3 activation [5] 0.017% | outcome [6] | Potency [7] | Potency [8] | outcome [9] | outcome [10] | Potency [11] | outcome [12] | Potency [13] | Potency [14] | Potency [15] | Potency [16] | Potency [17] | Potency [18] | max response [19] 2.96% | Potency [20]

Nc1ccc2ccccc2c1
inactive: Potency [1] > 92 µM | outcome [2] | outcome [3] | outcome [4] | caspase-3 activation [5] 2.15% | outcome [6] | Potency [7] | Potency [8] | outcome [9] | outcome [10] | Potency [11] | outcome [12] | Potency [13] | Potency [14] | Potency [15] | Potency [16] | Potency [17] | Potency [18] | max response [19] -2.41% | Potency [20]

Cl/C=C/CCl
inactive: Potency [1] > 92 µM | outcome [2] | outcome [3] | outcome [4] | caspase-3 activation [5] -1.73% | outcome [6] | Potency [7] | Potency [8] | outcome [9] | outcome [10] | Potency [11] | outcome [12] | Potency [13] | Potency [14] | Potency [15] | Potency [16] | Potency [17] | Potency [18] | max response [19] -3.36% | Potency [20]
